Abeta yeast res – A-beta toxicity reversal in yeast. 0.063% of 410,000 active. Potency, µM (series often up to 46.1 µM), actives largely listed as activators. yeast expressing A-beta42, growth rescue, OD600, 48 h; response scale: 0% DMSO, 100% iron-clioquinol control; further: nearly all actives have a fitted effect of over 55% in size
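Yeast growth medium received pinned compounds, then yeast cells expressing toxic A-beta were added; plates incubated at 30 C for 48 hr. Growth read as absorbance at 600 nm, normalized to DMSO and equimolar FeCl3 plus clioquinol controls.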
FUS suppressor – rescues growth of FUS-expressing yeast. S. cerevisiae FUS-expressing, growth rescue, OD600, 24 h. Potency, µM (titrated, usually from 76.6 µM), hits mostly activators. 0.24% of 390,000 active. AID 1347120; further: nearly all actives have a fitted effect of over 55% in size
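S. cerevisiae expressing FUS from galactose induction served as the toxicity model. Growth after 24hr at 30C, read as absorbance at 600 nm, indicates suppression of toxicity; compounds dosed at several concentrations.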
TDP43 rescue – rescues yeast growth from TDP-43 toxicity | TDP-43 expressing yeast growth rescue, BacTiter-Glo, 24 h | AID 652104 | Potency, µM (highest dose often 46.1 µM), usual class: activators | 1.8% of 410,000 active; further: nearly all actives have a fitted effect of over 50% in size
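Growth rescue of TDP-43-toxic yeast measured as ATP luminescence (BacTiter-Glo). Cells grown to mid-log in raffinose, induced in galactose at OD600=0.02, exposed to compound 24 hr at 30 deg C.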
Mito fusion yeast – mitochondrial division inhibition or fusion activation; S. cerevisiae fusion-defective mutant growth rescue, CellTiterGlo 48 h; Potency, µM (top dose mostly 46.1 µM), usual class: activators; 0.23% of 320,000 active; AID 485298; further: nearly all actives have a fitted effect of over 45% in size
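Luminescent cell viability in 1536-well qHTS format served as the measure of rescued growth in ts fusion-mutant S. cerevisiae cultured on non-fermentable YPEG for 48 hours at 37C.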
aSyn yeast inh – alpha-synuclein toxicity inhibition in yeast | Yeast expressing alpha-synuclein, growth rescue, BacTiter-Glo, 24 h | Potency, µM (highest dose often 46.1 µM), most hits filed as activators | 0.14% of 370,000 active | AID 652106; further: nearly all actives have a fitted effect of over 65% in size
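Readout is rescue of growth in alpha-synuclein-expressing yeast, so inhibitors of toxicity appear as activators. Growth after 24 hr at 30 deg C in galactose medium is quantified by luminescence.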
Each line names hits and unclear results; the compound was inactive in the other large screens. Shown are actives, neighbours in structure and some others; about 2.2% of the full set was active somewhere. The call rests on the fitted dose curve; in most records, active means well fitted curve in the direction sought with a large enough effect; inconclusive means small, poorly fitted or top-dose-only effect, or another doubt; inactive means no such curve, though single readings can be large; an effect the other way counts as inactive or inconclusive.

O=C1CC(c2ccccc2)Sc2ccccc2N1 (configuration not stated)	TDP43 rescue 11µM (no result: aSyn yeast inh)
Cc1nc(N2CCN(C(=O)c3ccco3)CC2)c(C#N)c2c1CCCC2	TDP43 rescue inconclusive, Mito fusion yeast inconclusive
CSc1cccc(NC(=O)c2c(Cl)cnn2C)c1	TDP43 rescue inconclusive
Cn1c(=O)c2nc(-c3ccccc3)oc2c2ccccc21	TDP43 rescue 10µM, aSyn yeast inh inconclusive
O=c1cc(CSc2ccc(Cl)cc2)nc(-c2ccccn2)[nH]1	Abeta yeast res inconclusive, TDP43 rescue inconclusive, aSyn yeast inh 10µM
Cc1ccc(S(=O)(=O)N(CC(O)Cn2c3ccccc3c3ccccc32)c2cccc(C(=O)NCCO)c2)cc1 (configuration not stated)	FUS suppressor 20µM (no result: Mito fusion yeast)
COC(=O)[C@]12C[C@H](CC(=O)NCc3ccc(OC)c(OC)c3)C(=O)N(CCc3ccc(OC)c(OC)c3)C1=C[C@H](C(C)C)O[C@@H]2C1CC1	none (no result: Abeta yeast res, TDP43 rescue, Mito fusion yeast, aSyn yeast inh)
O=C(N[C@H]1C/C=C\C[C@H](CC(=O)N(CCO)Cc2ccccc2)C(=O)N[C@H](Cc2c[nH]c3ccccc23)COC1=O)OCC1c2ccccc2-c2ccccc21	FUS suppressor 22µM (no result: Mito fusion yeast)
Cc1csc(NC(=O)c2ccc(C)c([N+](=O)[O-])c2)n1	TDP43 rescue 20µM (no result: FUS suppressor)
N#CCCN(Cc1ccccc1)C(=O)CCC(=O)c1ccc(F)cc1	none (no result: Mito fusion yeast)
CCOc1ncccc1C(=O)Nc1ccc(F)cc1	none
O=[N+]([O-])c1ccc(Sc2cccc[n+]2[O-])c2nonc12	TDP43 rescue inconclusive, aSyn yeast inh 0.56µM
CCCCCCCCN1C(=O)[C@H](CC(=O)NCCCOC)C[C@@]2(C(=O)OCC)CCCC=C12	FUS suppressor 13µM (no result: Mito fusion yeast)
Fc1cccc(-c2oncc2-c2nnnn2-c2ccc(Cl)cc2)c1	TDP43 rescue 11µM
COc1ccc(-c2nn(-c3cccc(F)c3)c3c2cnc2cc(OC)c(OC)cc23)cc1	none (no result: Mito fusion yeast, aSyn yeast inh)
Cc1ccc[n+](CC(=O)Nc2cccc([N+](=O)[O-])c2)c1	none
CCn1nc(C)c(/C=N/NC(=O)c2ccc3c(c2)c(C)c(C)n3Cc2ccccc2)c1C	FUS suppressor 11µM
O=[N+]([O-])c1ccc(OCc2cnc(Cl)s2)c([N+](=O)[O-])c1	TDP43 rescue 11µM
O=Cc1ccc(-c2ccc([N+](=O)[O-])cc2Cl)o1	TDP43 rescue 11µM
Nc1cc([N+](=O)[O-])ccc1OCc1ccccc1	TDP43 rescue inconclusive (no result: FUS suppressor, Mito fusion yeast)
CCc1cc2cc3c(cc2nc1SCC(=O)N1CCN(C(=O)c2ccco2)CC1)OCO3	none
c1ccc(-c2cnc(CSc3ncnc4sccc34)o2)cc1	TDP43 rescue 22µM
CCN1C(C(=O)c2ccccc2)=C(OC(=O)c2ccc(OC)cc2)c2ccccc2S1(=O)=O	none (no result: Mito fusion yeast, aSyn yeast inh)
COc1cccc(-n2c(-c3ccco3)nc3c(cnn3-c3ccc(C)cc3)c2=O)c1	FUS suppressor inconclusive (no result: Mito fusion yeast, aSyn yeast inh)
CCOc1cccc(NC(=O)C2CC(=O)N(C)C(=Nc3ccc(OC)cc3)S2)c1 (configuration not stated)	none (no result: Mito fusion yeast)
O=C(Nc1ccccc1C(=O)Nc1ccc(Cl)cc1)c1cccnc1	TDP43 rescue 14µM
Cc1c(C(=O)Nc2ccc(N3CCOCC3)cc2)oc2ccccc12	TDP43 rescue 7.9µM
Cc1ccccc1CCNC(=O)c1cc(C2CC2)nc2c1cnn2C(C)C	TDP43 rescue 35µM, Mito fusion yeast inconclusive
COc1cccc(CNc2nc3cc(-c4ccc(OC)cc4C)sc3c(=O)n2C)c1	TDP43 rescue 20µM (no result: Mito fusion yeast)
Cc1cc(Cl)ccc1C(=O)C1CCCN(C(=O)c2cnn(C(C)C)c2)C1 (configuration not stated)	none
CCOC(=O)C1CCCN(C(=S)Nc2ccc(Nc3ccccc3)cc2)C1 (configuration not stated)	Abeta yeast res inconclusive, FUS suppressor inconclusive, TDP43 rescue 22µM, aSyn yeast inh inconclusive
CC(/C=N/n1c(-c2cc(C)[nH]n2)n[nH]c1=S)=C\c1ccccc1	none
COc1ccccc1CNC(=O)CSc1cc(C)[nH]c(=O)n1	none (no result: Mito fusion yeast, aSyn yeast inh)
Cc1cccc(-c2nc3scc(CCNS(=O)(=O)c4ccc(F)cc4C)n3n2)c1	FUS suppressor inconclusive, TDP43 rescue inconclusive (no result: Mito fusion yeast, aSyn yeast inh)
Cc1cc2c(cc(C(=O)OC(C)C(=O)NCc3ccc(F)cc3)n2C)o1 (configuration not stated)	none (no result: Mito fusion yeast)
COc1ccc(NS(=O)(=O)c2cccc3ccccc23)cc1	TDP43 rescue 11µM, aSyn yeast inh inconclusive (no result: Mito fusion yeast)
COc1ccc(NC(=O)CCc2nnc3n(C)c(=O)c4sccc4n23)cc1Cl	none (no result: Mito fusion yeast, aSyn yeast inh)
CCCCn1nnnc1C1(C)CCC(=O)N1c1ccc(N2CCOCC2)cc1 (configuration not stated)	none (no result: Mito fusion yeast)
COc1ccc(C(C)NC(=O)CN(c2cc(OC)ccc2OC)S(=O)(=O)c2ccccc2)cc1 (configuration not stated)	FUS suppressor inconclusive (no result: Mito fusion yeast, aSyn yeast inh)
COc1ccc(OC)c(C(=O)Cn2nnc3ccccc3c2=O)c1	none
N#CCC[C@H]1CC[C@]2(CCCN(c3ccccc3)C2)O1	none (no result: Abeta yeast res, TDP43 rescue, Mito fusion yeast, aSyn yeast inh)
COc1ccc(NC(=O)c2csc3c2CCCC3)cc1	none
C/C(=N\NC(=S)NC(C)C)c1ccccc1	Abeta yeast res 11µM
O=C(O)c1ccc(NC(=O)c2ccccc2NC(=O)c2cccc(Br)c2)cc1	none
CCOc1cc2c(cc1O)CCC1C2CCC2(C)C(O)CCC12 (configuration not stated)	TDP43 rescue 16µM (no result: FUS suppressor, Mito fusion yeast)
Cc1c(C(=O)NCc2cccc([N+](=O)[O-])c2)sc(=O)n1Cc1ccc(F)cc1	none (no result: Mito fusion yeast)
Cc1cccc(-c2nc3nc(C)cc(NC(C)c4ccccc4)n3n2)c1 (configuration not stated)	TDP43 rescue 25µM (no result: Mito fusion yeast)
O/N=C\c1ccc(-c2ccccc2)o1	TDP43 rescue 8.9µM (no result: FUS suppressor)
CC(C)OC(=O)N(C)C[C@H]1OCc2cn(nn2)CCCC(=O)N([C@H](C)CO)C[C@@H]1C	none (no result: Mito fusion yeast)
CCOC(=O)N1CCN(C(=O)C[C@@H]2C[C@@]3(C(=O)OC)CCCCC=C3N(Cc3ccc(Cl)cc3Cl)C2=O)CC1	FUS suppressor inconclusive, TDP43 rescue 22µM (no result: Mito fusion yeast)
CCOC(=O)c1sc(NC(=O)c2c(-c3ccccc3)c(-c3ccccc3)nn(C)c2=O)nc1C	FUS suppressor inconclusive, TDP43 rescue 16µM (no result: Mito fusion yeast, aSyn yeast inh)
CCOC(=O)C1CCN(C(=O)c2ccc3c(c2)N=C(CC)c2cc(C)ccc2S3)CC1	FUS suppressor inconclusive (no result: Mito fusion yeast, aSyn yeast inh)
c1cncc(-c2nnc(SCc3nc4ccccc4[nH]3)o2)c1	none
CC1CCN(c2nn3c(=O)c(C(=O)NCCc4ccccc4)cnc3s2)CC1	TDP43 rescue 13µM (no result: Mito fusion yeast, aSyn yeast inh)
O=C1C(=Cc2ccco2)C(=O)c2ccccc21	TDP43 rescue 22µM (no result: FUS suppressor)
CCc1cc2c(SC(C)C(=O)NC3CCCC3)ncnc2s1 (configuration not stated)	TDP43 rescue 35µM (no result: Mito fusion yeast)
COc1ccc(OC(F)(F)F)cc1CC1(C)C(=O)Nc2ccc(S(=O)(=O)NC3CCCCC3)cc21 (configuration not stated)	FUS suppressor 32µM (no result: Mito fusion yeast)
Cn1ncc(Cl)c1C(=O)Nc1cccc(Cl)c1	TDP43 rescue 7.08µM
CCOC(=O)c1ccc(N=C2C(=S)N(c3ccc(C(=O)OCC)cc3)C(=N)N2/N=C/c2ccccc2)cc1	FUS suppressor 28µM
COc1ccccc1NC(=O)Cn1c(=O)n(Cc2nc(C)no2)c(=O)c2cc3c(cc21)OCO3	none (no result: Mito fusion yeast, aSyn yeast inh)

Screening results deposited in PubChem by National Center for Advancing Translational Sciences (NCATS).
